Screens: PubChem BioAssay, National Center for Advancing Translational Sciences (NCATS)
RXFP1 antag: antagonists of human relaxin receptor RXFP1; Q9HBX9; HEK293-RXFP1, relaxin-stimulated cAMP HTRF, 30 min; stronger effect = lower value; activity change, negative = inhibition, % at 57.5 µM; hit rate 0.59% among 350,000;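 active = activity change of -60% or lower, but not beyond a set lower limit; inconclusive = change between -60% and -40%, or beyond the set limit; inactive = change above -40%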; also: % is scaled to controls: 0 for no effect and ±100 for the full control effect
Target sequence (Q9HBX9 whole entry, looked up): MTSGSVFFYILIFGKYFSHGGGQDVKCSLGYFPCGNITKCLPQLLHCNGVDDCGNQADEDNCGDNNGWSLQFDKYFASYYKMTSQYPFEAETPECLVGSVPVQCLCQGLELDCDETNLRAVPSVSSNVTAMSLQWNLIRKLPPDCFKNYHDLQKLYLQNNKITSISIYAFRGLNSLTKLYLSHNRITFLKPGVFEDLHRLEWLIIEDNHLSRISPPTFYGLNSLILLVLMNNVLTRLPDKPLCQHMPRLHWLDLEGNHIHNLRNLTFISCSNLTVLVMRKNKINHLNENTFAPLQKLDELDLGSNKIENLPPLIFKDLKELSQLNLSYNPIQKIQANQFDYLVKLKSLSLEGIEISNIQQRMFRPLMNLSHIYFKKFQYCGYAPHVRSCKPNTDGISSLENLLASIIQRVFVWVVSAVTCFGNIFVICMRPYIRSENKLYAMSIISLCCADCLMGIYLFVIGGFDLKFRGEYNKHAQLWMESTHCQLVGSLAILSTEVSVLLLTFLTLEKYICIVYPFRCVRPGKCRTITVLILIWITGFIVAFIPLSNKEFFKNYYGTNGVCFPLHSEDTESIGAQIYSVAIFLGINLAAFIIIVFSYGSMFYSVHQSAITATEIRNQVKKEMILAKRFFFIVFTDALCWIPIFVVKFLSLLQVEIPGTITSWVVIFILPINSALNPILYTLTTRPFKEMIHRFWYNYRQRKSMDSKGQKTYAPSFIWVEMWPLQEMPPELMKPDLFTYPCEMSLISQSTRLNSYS
TSHR antag: human thyrotropin receptor antagonism; P16473; TSHR-expressing cells, TSH-stimulated cAMP HTRF, 2 h; stronger effect = lower value; activity change, negative = inhibition, % at 11.5 µM; hit rate 0.2% among 330,000; AID 504810;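 active = activity change below a set negative limit, meaning inhibition stronger than a set level, cut at about -70% in these data; inconclusive = activity change between two set negative limits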; also: % is scaled to controls: 0 for no effect and ±100 for the full control effect
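Competitive HTRF cAMP read-out (cryptate anti-cAMP antibody, cAMP-d2; 30 min, room temperature) in freshly harvested TSHR cells. Compounds added before TSH at EC80 (4nM final), followed by 2 hours' incubation at 37 deg C.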
gsp ag: activates gsp, the McCune-Albright syndrome mutation; AID 624287; gsp mutant cells, cAMP HTRF, 30 min; Potency, µM (titrated, usually from 76.9 µM), for the others: at the highest dose activation (cAMP increase), hits mostly activators; hit rate 0.13% among 340,000; active = well fitted activation curve with a large enough effect; inconclusive = small, poorly fitted or top-dose-only effect, or another doubt; inactive = no such curve, though single readings can be large or run the other way; cell line not stated here;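 also: phosphodiesterase inhibitor Ro 20-1724 added with compounds to block cAMP breakdown; potency is read from the fitted curve at half-maximal effect; nearly all actives have a fitted effect of over 60% in size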
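Cells in DMEM/10% FBS with G418 were pretreated with compounds in DMSO plus […] (300 uM stock) for 30 min at 37C. cAMP was measured by HTRF (cAMP-d2 plus anti-cAMP antibody-K) after 30 min at room temperature.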
gsp antagonist: gsp mutant antagonism; hit rate 0.4% among 340,000; gsp-mutant cells, cAMP HTRF, 30 min; Potency, µM (titrated, usually from 76.9 µM), for inactives: at the highest dose activity change, negative = inhibition, usual class: inhibitors; calls by dose curve; cell line not stated here;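 also: intracellular cAMP measured with PDE inhibitor Ro 20-1724 present during compound exposure; potency is read from the fitted curve at half-maximal effect; % is scaled to controls: 0 for no effect and ±100 for the full control effect; nearly all actives have a fitted effect of over 65% in size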
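G418-selected cells were plated in DMEM/10% FBS for 16-24 h at 37C, then treated with compounds plus the PDE inhibitor […] (300 uM solution added) for 30 min at 37C. Intracellular cAMP was measured by HTRF after 30 min lysis at room temperature.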
RXFP1 ag: agonists of human relaxin receptor RXFP1; HEK293T-RXFP1 cAMP TR-FRET, 30 min; response scale: percent of porcine relaxin response, buffer zero; Potency, µM (doses to about 57.5 µM), without a hit: top-dose activation, most hits filed as activators; hit rate 0.3% among 370,000; active = well fitted activation curve with a large enough effect; inconclusive = small, poorly fitted or top-dose-only effect; also: potency is read from the fitted curve at half-maximal effect; % is scaled to controls: 0 for no effect and ±100 for the full control effect; nearly all actives have a fitted effect of over 60% in size
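Agonist response is measured as cAMP accumulation in an RXFP1-transfected HEK293T line under PDE4 inhibition. Values are scaled between buffer-only and 29 nM porcine relaxin, and EC50s come from standard Hill equation fits.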
Numbers without * were called inactive; ? = inconclusive; . = not tested or not shown; ! = not confirmed by another sample; [ ] = dose if it differs, or a comment. The list is not random: actives were taken first. Their share in the collection is about 1%.

SMILES | RXFP1 antag | TSHR antag | gsp ag | gsp antagonist | RXFP1 ag
COc1cccc(NC(=O)c2ccc3nc(Cc4ccccc4)oc3c2)c1 | -8 | . | . | . | -1%
COc1cc(/C=N/NC(=O)Cn2cnc3c2c(=O)n(C)c(=O)n3C)ccc1O | 41 | 3 | 22µM* | 7% | 16µM*
O=C1/C(=C/c2ccc([N+](=O)[O-])cc2)Oc2cc(O)ccc21 | -6 | -32 | 1%[15.4 µM] | 22µM* | -1%
CCN1C(=O)/C(=C\C(=O)c2cccs2)c2cc(Br)ccc21 | -66* | -5 | -20% | -4% | 2%
Cc1ccc(C(=O)CSc2nc(-c3ccccc3)nc3c2CCCC3)cc1 | . | . | . | . | 6%
Cc1nc2c(C(=O)NCCc3ccc(Cl)cc3)cnn2c(C)c1Cc1c(F)cccc1Cl | -21 | . | . | . | 1%
COc1ccccc1Cn1ccn(Cc2c(F)cccc2Cl)c(=O)c1=O | 21 | . | . | . | -1%
CC(=O)N(C1CC(C)C(C#N)(C#N)C1(C#N)C#N)N(C)C (stereo not given) | -19 | 1 | 4%[15.4 µM] | 11% | 2%
Cc1ccc(CNC(=O)CCc2nnc3ccc(N4CCC5(CC4)OCCO5)nn23)cc1 | 16 | 32 | ? | 4% | 18µM*
CN(C)S(=O)(=O)c1cccc(-c2nn(-c3ccccc3)cc2/C=C2\SC(=S)NC2=O)c1 | -15 | -74* | -49% | ? | 2%
O=C(CCCn1c(=S)[nH]c2ccccc2c1=O)NC1CCCCC1 | -111* | -2 | 21% | 8% | 3%
CSc1ccc(CCNC(=O)CCc2nnc3ccc(N4CCOCC4)nn23)cc1 | . | 2 | 16µM* | 2% | 26%
CCOc1ccc(NC(=O)Cn2nnc(C(=O)NCc3ccc(OC)cc3)c2N)cc1 | 13 | -6 | -12% | 16% | 3%
COCCNC(=S)N1CCN(c2nc(-c3ccc(F)cc3)cs2)CC1 | -2 | 2 | 6% | ? | 0%
O=c1oc2ccccc2c2c1C1O[C@](c3ccsc3)(Cc3ccccc31)O2 | . | . | . | . | -1%[11.5 µM]
CCSc1nnc(NC(=O)c2nc(S(=O)(=O)Cc3ccc(F)cc3)ncc2Cl)s1 | ? | -40 | -15%[15.4 µM] | 40µM* | -1%
CCn1c(=S)[nH]c2scc(-c3cccs3)c2c1=O | -14 | -8 | ? | -18% | 16µM*
Cc1ccc(C(=O)N/N=c2\oc3ccccc3cc2C(N)=O)cc1 | -4 | -8 | -27% | -18% | 4%
Cc1nc2ccccc2c2c1CC(C)S2 (stereo not given) | 14 | -2 | 8.9µM* | 1% | 8%
COc1ccc(C2=NOC(Cn3nc(C(=O)NCc4ccco4)cc3-c3ccccc3)C2)cc1 (stereo not given) | . | -6 | -27% | 32µM* | 0%
CCOc1ccccc1NC(=O)c1ccc2c(Cl)c3c(nc2c1)CCC3 | . | . | . | . | 17%
Oc1ccc(-c2csc(Nc3ccccn3)n2)cc1O | -63* | -24 | -5% | -5% | -2%
CCn1c(/C=N/c2nc3ccccc3n2C)nc2ccccc21 | 12 | 30 | 6% | 6% | 0%
N#C/C(=C\c1cccs1)C(=O)c1ccccc1Cl | -61* | -12 | -3% | -1% | 0%
CC(C)COc1cccc(-c2cc(C(=O)Nc3ccon3)c3ccccc3n2)c1 | -20 | -119* | -3%[15.4 µM] | -1% | 1%
SMILES | RXFP1 antag | TSHR antag | gsp ag | gsp antagonist | RXFP1 ag
COc1ccc(NC(=O)Cn2nc(C)c3c(C)n(-c4ccccc4)nc3c2=O)cc1OC | -15 | . | . | . | 2%
O=S(=O)(NCCC1=CCCCC1)c1ccccc1Br | -3 | -9 | 9% | -6% | 0%
Cc1cccc(CS(=O)(=O)c2ncc(Cl)c(C(=O)Nc3nnc(C(C)C)s3)n2)c1 | ? | -74* | -1%[15.4 µM] | 20µM* | -1%
CCc1ccc(NC(=O)C2CCN(S(=O)(=O)c3c(C)noc3/C=C/c3cccs3)CC2)cc1 | 2 | . | . | . | 2%
CCCCN1C(=O)c2[nH]nc(-c3ccccc3O)c2C1c1ccc(OCc2ccccc2)c(OC)c1 (stereo not given) | ? | . | . | . | 4%
CCOC(=O)c1sc2nc(NC(=O)C3CC3)sc2c1C | 1 | 8 | 16% | 5% | -1%
CN(C)C(=O)NC1c2ccccc2-c2ccccc21 | 2 | -3 | ? | 12% | -1%
CCCCNc1c(-c2ccc(-c3cccc(Cl)c3)cc2)nc2ccccn12 | . | -16 | . | -15% | 8%
CCCOc1ccc(-c2nc3ccccc3c(=O)o2)cc1 | . | . | . | . | 0%
COc1cccc(CN2C(=O)C(C)N(C(=O)c3c(F)cccc3F)c3ccccc32)c1 (stereo not given) | -3 | -13 | -19% | 35µM* | 3%
O=C1c2cccc(NCCCNCCO)c2C(=O)c2cccc(NCCCNCCO)c21 | ? | . | -3% | 40µM* | .
COc1ccc(NC(=O)Cn2c(=O)n(Cc3ccccc3Cl)c(=O)c3cc(OC)c(OC)cc32)cc1OC | . | . | . | . | 25µM*
CC(C)Cc1cc(C(=O)Nc2sc3c(c2C#N)CCC3)no1 | -66* | -19 | ? | -17% | 2%
Cc1cccc2nc(-c3cccnc3)c(Nc3ccc(C(C)C)cc3)n12 | -88* | . | . | . | 0%
COc1ccccc1NC(=O)/C(C#N)=C/c1cccnc1 | -1 | -1 | ? | -14% | 4%
Cc1ccc(S(=O)(=O)N2CCOCC2)cc1NC(=O)c1cc([N+](=O)[O-])ccc1N1CCOCC1 | -7 | 12 | 11µM* | 7% | 12%
CCN(CC)S(=O)(=O)c1cccc(N=Nc2c(O)c3ccccc3oc2=O)c1 | -3 | -2 | ? | 3% | 16µM*
CCOC(=O)c1ccc(NC(=O)CSc2nc(-c3cccs3)cc(C(F)(F)F)c2C#N)cc1 | -7 | . | . | . | ?
Cc1c(C(=O)Nc2cccc(Cl)c2)c2ccccn2c1CCc1ccncc1 | 38 | -24 | -9%[15.4 µM] | 28µM* | 5%
CCN(CC)CCCCN1c2ccccc2Sc2ccccc21 | -63* | 7 | ? | 11% | -1%
CCOC(=O)c1cccc(NC(=O)CCc2nnc3ccc(N4CCCCC4)nn23)c1 | 24 | -10 | 35µM* | -10% | 9%
Cc1cn(C)c(CC(=O)Nc2ccc(F)cc2Cl)c1C(=O)O | -1 | . | . | . | 0%
Cc1cc(Cl)n2nc(C)c(-c3ccc(Cl)cc3)c2n1 | -69* | -32 | 11%[15.4 µM] | -22% | 2%
CC(C)c1nn2c(=O)cc(COC(=O)c3ccc(NC(=O)CCc4ccccc4)cc3)nc2s1 | -5 | . | . | . | 18%
CCN(CC)C(=O)CSc1nnc2c3ccccc3n(C)c2n1 | 11 | 1 | 7.1µM* | -9% | ?
CCc1nn2c(=O)cc(COC(=O)c3cccc(NC(=O)COc4ccccc4)c3)nc2s1 | 4 | . | . | . | 8%
CCc1ccc(NC(=O)C2CCN(S(=O)(=O)c3c(C)noc3/C=C/N(C)C)CC2)cc1 | -62* | -1 | -1% | -9% | 2%
